PubChem BioAssay
For some assays here: Results with a measured potency or affinity are listed apart. The source made the active and inactive calls. Unless noted, the rule behind the calls is not given here.

How the values were obtained:
[1] = antimalarial activity against Dd2 strain (AID 2302;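 active = growth inhibition above 50% at the single 2 µM test dose, taken to imply half-maximal potency below 2 µM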;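 note: 0% = DMSO untreated growth and 100% = chloroquine plus artemisinin killed control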); settings: P. falciparum Dd2 in RBCs, LDH growth readout, 72 h; at 2 µM; stronger effect = higher value
[2] = HepG2 cytotoxicity, primary screen, cytotoxicity control for P. falciparum antimalarial project, cell-based, ATP luminescence (AID 2303;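 active = inhibition above 50%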;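 note: 0% = DMSO wells and 100% = digitonin-killed cells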); settings: HepG2 viability, 24-48 h, at 10 µM, stronger effect = higher value
[3] = target: L-lactate dehydrogenase (Plasmodium falciparum (isolate CDC / Honduras)) (UniProt Q27743); assay: PfLDH activity inhibition – cell lysate, 3D7 strain, counter-screen for P. falciparum growth inhibition project (AID 2304);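 note: 0% = vehicle and 100% = reference inhibitor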; settings: P. falciparum 3D7 crude extract, LDH APAD/NBT absorbance; at 2 µM; stronger effect = higher value
Chain of L-lactate dehydrogenase (Plasmodium falciparum (isolate CDC / Honduras)) (Q27743 whole entry, looked up): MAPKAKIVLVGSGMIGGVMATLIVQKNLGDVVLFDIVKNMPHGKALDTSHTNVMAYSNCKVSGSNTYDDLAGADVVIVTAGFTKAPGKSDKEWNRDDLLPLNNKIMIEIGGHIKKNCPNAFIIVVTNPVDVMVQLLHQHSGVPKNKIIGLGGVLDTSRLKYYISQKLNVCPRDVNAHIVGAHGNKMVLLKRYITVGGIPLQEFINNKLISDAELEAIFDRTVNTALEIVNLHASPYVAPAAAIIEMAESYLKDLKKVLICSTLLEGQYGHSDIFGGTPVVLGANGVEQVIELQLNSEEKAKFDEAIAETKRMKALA

[4] = inhibition of 3D7 malaria parasite growth – strain 3D7 (AID 2306);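 note: 0% = DMSO wells and 100% = chloroquine plus artemisinin control wells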; settings: P. falciparum 3D7 erythrocytic growth, LDH absorbance, 72 h; at 2 µM; stronger effect = higher value
[5] = target: Calcium-dependent protein kinase 1 (Plasmodium falciparum (isolate 3D7)) (UniProt P62344); assay: PfCDPK1 kinase inhibitors, biochemical, TCAMS library (AID 1159585; cut-off not given, nearly all actives have IC50 up to about 0.98 µM;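 note: inhibitors leave more ATP so luminescence rises with inhibition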); settings: recombinant PfCDPK1, Kinase-Glo ATP depletion luminescence
Chain of Calcium-dependent protein kinase 1 (Plasmodium falciparum (isolate 3D7)) (P62344 whole entry, looked up): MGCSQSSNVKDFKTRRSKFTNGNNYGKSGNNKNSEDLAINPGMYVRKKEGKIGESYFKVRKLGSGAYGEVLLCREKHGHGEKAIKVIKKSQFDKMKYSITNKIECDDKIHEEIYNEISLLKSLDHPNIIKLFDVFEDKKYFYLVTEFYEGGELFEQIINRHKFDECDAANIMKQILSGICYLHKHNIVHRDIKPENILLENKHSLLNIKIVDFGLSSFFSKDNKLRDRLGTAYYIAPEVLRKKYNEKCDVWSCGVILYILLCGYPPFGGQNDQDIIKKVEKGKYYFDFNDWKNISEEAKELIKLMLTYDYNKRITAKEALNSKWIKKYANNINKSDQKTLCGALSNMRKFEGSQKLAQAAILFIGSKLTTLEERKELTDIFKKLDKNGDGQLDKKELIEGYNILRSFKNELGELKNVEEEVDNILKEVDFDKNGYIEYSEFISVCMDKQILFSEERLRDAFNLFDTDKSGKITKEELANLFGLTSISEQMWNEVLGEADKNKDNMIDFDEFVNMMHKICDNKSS

[6] = target: Plasmodium falciparum protein kinase 6 (PK6, PF3D7_1337100) (UniProt Q8IDW1); assay: PfPK6 kinase inhibitors, biochemical, TCAMS library (AID 1159586); settings: recombinant PfPK6, Kinase-Glo ATP depletion luminescence
Chain of Plasmodium falciparum protein kinase 6 (PK6, PF3D7_1337100) (Q8IDW1 1-305): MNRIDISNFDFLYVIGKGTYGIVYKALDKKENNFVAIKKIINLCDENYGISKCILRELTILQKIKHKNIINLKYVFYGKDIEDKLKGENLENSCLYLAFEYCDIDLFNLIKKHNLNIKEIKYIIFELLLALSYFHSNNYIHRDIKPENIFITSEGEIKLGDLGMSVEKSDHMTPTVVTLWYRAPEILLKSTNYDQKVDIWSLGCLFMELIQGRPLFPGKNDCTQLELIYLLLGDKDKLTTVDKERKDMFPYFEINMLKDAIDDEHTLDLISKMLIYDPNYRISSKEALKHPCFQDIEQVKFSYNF

[7] = target: Protein kinase 7 (PK7), Plasmodium falciparum 3D7 (PF3D7_0213400) (UniProt Q7YTF7); assay: inhibition of Plasmodium PK7 catalytic activity – biochemical, TCAMS antimalarial set, Kinase-Glo luminescence (AID 1159587); settings: recombinant PfPK7, Kinase-Glo ATP depletion luminescence
Chain of Protein kinase 7 (PK7), Plasmodium falciparum 3D7 (PF3D7_0213400) (Q7YTF7 1-343): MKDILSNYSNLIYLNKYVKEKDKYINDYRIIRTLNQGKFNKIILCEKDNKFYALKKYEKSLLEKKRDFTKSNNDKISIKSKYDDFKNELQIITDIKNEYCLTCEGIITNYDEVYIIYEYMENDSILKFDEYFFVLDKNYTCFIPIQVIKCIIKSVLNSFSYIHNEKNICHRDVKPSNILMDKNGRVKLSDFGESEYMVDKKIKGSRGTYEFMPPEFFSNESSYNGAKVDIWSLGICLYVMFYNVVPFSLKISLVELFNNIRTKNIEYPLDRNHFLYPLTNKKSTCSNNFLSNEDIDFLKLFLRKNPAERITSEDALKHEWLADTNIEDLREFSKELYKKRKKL

[8] = target: Calcium-dependent protein kinase 4 (Plasmodium falciparum (isolate 3D7)) (UniProt Q8IBS5); assay: PfCDPK4 kinase inhibitors, biochemical, TCAMS library (AID 1159588; cut-off not given, nearly all actives have IC50 up to about 0.91 µM); settings: recombinant PfCDPK4, Kinase-Glo ATP depletion luminescence
Chain of Calcium-dependent protein kinase 4 (Plasmodium falciparum (isolate 3D7)) (Q8IBS5 whole entry, looked up): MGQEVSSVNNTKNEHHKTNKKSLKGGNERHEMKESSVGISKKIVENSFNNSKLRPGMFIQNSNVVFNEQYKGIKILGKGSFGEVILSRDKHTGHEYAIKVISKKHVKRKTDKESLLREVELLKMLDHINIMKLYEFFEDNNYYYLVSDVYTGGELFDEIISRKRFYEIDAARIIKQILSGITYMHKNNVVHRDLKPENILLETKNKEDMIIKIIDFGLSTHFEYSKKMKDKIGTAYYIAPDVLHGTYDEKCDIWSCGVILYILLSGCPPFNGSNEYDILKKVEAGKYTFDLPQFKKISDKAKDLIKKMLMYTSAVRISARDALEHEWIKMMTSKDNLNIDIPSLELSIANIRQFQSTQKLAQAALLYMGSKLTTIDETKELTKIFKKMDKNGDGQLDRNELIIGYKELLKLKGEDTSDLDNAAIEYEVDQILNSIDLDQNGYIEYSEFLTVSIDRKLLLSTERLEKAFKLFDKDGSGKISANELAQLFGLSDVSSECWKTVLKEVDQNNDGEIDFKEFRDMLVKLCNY

CCN(CCCN1CCCCC1)c1cc(C)nc(Nc2cc(Cl)ccc2C)n1
active: growth inhibition [4] 99%
inactive: growth inhibition [1] 37% | inhibition [2] 36% | inhibition [3] -1% | outcome [5] | outcome [6] | outcome [7] | outcome [8]

COc1ccc2nccc(N(C)CC3(O)CCN(CC(O)c4ccc5c(c4)NC(=O)CS5)CC3)c2n1 (stereo not given)
inactive: growth inhibition [1] -4% | inhibition [2] 1% | inhibition [3] -5% | outcome [5] | outcome [6] | outcome [7] | outcome [8]
active: growth inhibition [4] 101%

CCN(CC)CCCC(C)Nc1ccnc2ccc(-c3ccccc3)cc12 (stereo not given)
inactive: growth inhibition [1] 21% | inhibition [2] 0% | inhibition [3] 2% | outcome [5] | outcome [6] | outcome [7] | outcome [8]
active: growth inhibition [4] 98%

Cc1cc(NN=Cc2cccc(Cl)c2)c2ccc(F)cc2n1
active: growth inhibition [1] 98% | growth inhibition [4] 101%
inactive: inhibition [2] -2% | inhibition [3] -4% | outcome [5] | outcome [6] | outcome [7] | outcome [8]

Cc1cccc2[nH]c(-c3ccc(-c4ccc(NC(=O)C(C)CN(C)C)cc4)cc3)nc12 (stereo not given)
inactive: inhibition [2] 18% | inhibition [3] -6% | outcome [5] | outcome [6] | outcome [7] | outcome [8]
active: growth inhibition [1] 99% | growth inhibition [4] 99%

CC1CN=C(c2cccc(NC(=O)Nc3cccc(C4=NCC(C)N4)c3)c2)N1 (stereo not given)
active: growth inhibition [1] 98% | growth inhibition [4] 94%
inactive: inhibition [2] 7% | inhibition [3] -3% | outcome [5] | outcome [6] | outcome [7] | outcome [8]

CC(C)(C)C(C)(C)Cc1ccc(O)c(CN2CCN(c3ccccc3)CC2)c1
active: growth inhibition [1] 98% | growth inhibition [4] 99%
inactive: inhibition [2] 6% | inhibition [3] 0% | outcome [5] | outcome [6] | outcome [7] | outcome [8]

CN1CCCC1CCOc1ccc2c(c1)N(C(=O)Nc1cc(Br)cc(C(F)(F)F)c1)CC2 (stereo not given)
active: growth inhibition [1] 97% | growth inhibition [4] 102%
inactive: inhibition [2] 13% | inhibition [3] -6% | outcome [5] | outcome [6] | outcome [7] | outcome [8]

Cc1ccc(NC(=O)c2cnc(N3CCN(c4ccncc4)CC3)c(Cl)c2)cc1
active: growth inhibition [4] 94%
inactive: growth inhibition [1] 24% | inhibition [2] 25% | inhibition [3] 4% | outcome [5] | outcome [6] | outcome [7] | outcome [8]

Cn1nccc1C(=O)NCCNCc1cccc(-c2csc(-c3nc4ccccc4[nH]3)c2)c1
active: growth inhibition [4] 101%
inactive: growth inhibition [1] 2% | inhibition [2] 30% | inhibition [3] 0% | outcome [5] | outcome [6] | outcome [7] | outcome [8]

COc1ccc2nccc([C@@H](O)CN3CCC(NCc4nc5cc(F)ccc5o4)CC3)c2c1
active: growth inhibition [4] 102%
inactive: growth inhibition [1] 12% | inhibition [2] 14% | inhibition [3] -8% | outcome [5] | outcome [6] | outcome [7] | outcome [8]

COc1ccccc1Cn1ccnc1SCC(=O)Nc1cccc(C(F)(F)F)c1
active: growth inhibition [1] 73% | growth inhibition [4] 86%
inactive: inhibition [2] -6% | inhibition [3] -2% | outcome [5] | outcome [6] | outcome [7] | outcome [8]

CC(C)(C)c1ccc(NC(=O)c2ccc(CN3CCCN(Cc4ccc(F)cc4)CC3)cc2)cc1
inactive: growth inhibition [1] 7% | inhibition [3] -1% | outcome [5] | outcome [6] | outcome [7] | outcome [8]
active: inhibition [2] 55% | growth inhibition [4] 87%

CC(C)(C)n1nnnc1C(c1cccnc1)N(Cc1ccccc1)Cc1ccc(Cl)cc1 (stereo not given)
active: growth inhibition [4] 96%
inactive: growth inhibition [1] 17% | inhibition [2] 0% | inhibition [3] -1% | outcome [5] | outcome [6] | outcome [7] | outcome [8]

O=C(C1CCCCC1)N1CCOC(CCN2CCC(c3ccccc3)CC2)(c2ccc(Cl)c(Cl)c2)C1 (stereo not given)
inactive: inhibition [2] 6% | inhibition [3] 6% | outcome [5] | outcome [6] | outcome [7] | outcome [8]
active: growth inhibition [1] 86% | growth inhibition [4] 92%

CC(C)C[C@H](NC(=O)[C@H](Cc1ccccc1)NC(=O)CCN1C(=O)COc2ccc(C(=O)O)cc21)C(=O)NC(CC1CCCCC1)C(O)CC(=O)NCCCn1ccnc1 (stereo not given in full)
active: growth inhibition [4] 99%
inactive: growth inhibition [1] -4% | inhibition [2] -3% | inhibition [3] -8% | outcome [5] | outcome [6] | outcome [7] | outcome [8]

Cc1cc(NC(=O)NCCN2CCC(NC(=O)c3ccc(Cl)cc3)CC2)c2ccccc2n1
inactive: inhibition [2] -4% | inhibition [3] -2% | outcome [5] | outcome [6] | outcome [7] | outcome [8]
active: growth inhibition [1] 54% | growth inhibition [4] 90%

O=C(Nc1cccc(-c2ccc(CN3CCC(O)CC3)cc2)c1)c1ccc(Cl)cc1
inactive: growth inhibition [1] 8% | inhibition [2] 46% | inhibition [3] 4% | outcome [5] | outcome [6] | outcome [7] | outcome [8]
active: growth inhibition [4] 95%

COc1ccc2nc(C)cc(Nc3ccc(Oc4ccc(Cl)c5ccccc45)c(Cl)c3)c2c1
inactive: inhibition [3] -2% | outcome [5] | outcome [6] | outcome [7] | outcome [8]
active: growth inhibition [1] 100% | inhibition [2] 83% | growth inhibition [4] 100%

CC(C)c1ccc(Nc2nc(NCCc3cnc[nH]3)nc(NCc3ccccc3)n2)cc1
inactive: growth inhibition [1] 2% | inhibition [2] 1% | inhibition [3] -2% | outcome [5] | outcome [6] | outcome [7] | outcome [8]
active: growth inhibition [4] 98%

CS(=O)(=O)NCCCNCc1cccc(-c2cccc(-c3nc4ccc(F)cc4[nH]3)c2)c1
inactive: growth inhibition [1] 5% | inhibition [2] 4% | inhibition [3] -13% | outcome [5] | outcome [6] | outcome [7] | outcome [8]
active: growth inhibition [4] 100%

Nc1c(Cl)cc(C(O)CNCCCCCCOCCc2ccc(O)cc2)cc1Cl (stereo not given)
inactive: inhibition [2] 13% | inhibition [3] -3% | outcome [5] | outcome [6] | outcome [7] | outcome [8]
active: growth inhibition [1] 97% | growth inhibition [4] 97%

CCN(CC)CCN(Cc1ccc(-c2ccc(C(F)(F)F)cc2)cc1)C(=O)Cn1c(CCc2cc(F)c(F)c(F)c2)nc(=O)c2ccccc21
active: growth inhibition [1] 70% | growth inhibition [4] 101%
inactive: inhibition [2] 31% | inhibition [3] -4% | outcome [5] | outcome [6] | outcome [7] | outcome [8]

Cc1cc(N)c2cc(NC(=O)c3cccc4ccccc34)ccc2n1
active: growth inhibition [4] 98%
inactive: growth inhibition [1] 13% | inhibition [2] 18% | inhibition [3] 4% | outcome [5] | outcome [6] | outcome [7] | outcome [8]

CN(C(=O)Nc1ccc(F)cc1)C1CCN(CCCCCNC(=O)/C=C/c2ccc(Cl)c(Cl)c2)CC1
active: growth inhibition [4] 89%
inactive: growth inhibition [1] -3% | inhibition [2] 38% | inhibition [3] -5% | outcome [5] | outcome [6] | outcome [7] | outcome [8]

Oc1ccccc1-c1nc2cccnc2n1CCc1cccc(C(F)(F)F)c1
active: growth inhibition [4] 93%
inactive: growth inhibition [1] 36% | inhibition [2] 4% | inhibition [3] -1% | outcome [5] | outcome [6] | outcome [7] | outcome [8]

COc1ccc2nccc([C@@H](O)CN3CCC(NCCOc4cccc(C(F)(F)F)c4Cl)CC3)c2c1
inactive: inhibition [2] 13% | inhibition [3] -3% | outcome [5] | outcome [6] | outcome [7] | outcome [8]
active: growth inhibition [1] 98% | growth inhibition [4] 100%

CN(C)CCNCc1ccc(-c2ccc3c(Nc4ccc(F)cc4Cl)ccnc3c2)o1
active: growth inhibition [1] 100% | growth inhibition [4] 100%
inactive: inhibition [2] 31% | inhibition [3] -9% | outcome [5] | outcome [6] | outcome [7] | outcome [8]

Cc1ccc(Oc2ccc(NC(=O)CNc3ccccc3N3CCCC3=O)cc2)cc1
inactive: inhibition [2] 14% | inhibition [3] -5% | outcome [5] | outcome [6] | outcome [7] | outcome [8]
active: growth inhibition [1] 97% | growth inhibition [4] 98%

CN1CCN(c2ccnc3ccc(NC(=O)N(C)c4ccc(Cl)c(Cl)c4)cc23)CC1
inactive: inhibition [2] 5% | inhibition [3] -3% | outcome [5] | outcome [6] | outcome [7] | outcome [8]
active: growth inhibition [1] 85% | growth inhibition [4] 100%

CC(OC(=O)c1ccc(C(=O)NCC2CC2)cc1)C(C)(C)C (stereo not given)
inactive: inhibition [2] 10% | inhibition [3] -3% | outcome [5] | outcome [6] | outcome [7] | outcome [8]
active: growth inhibition [1] 86% | growth inhibition [4] 93%

O=C(O)c1ccc(NC(=O)C2CC(=O)N(Cc3ccc(Cl)cc3)C(=Nc3ccc(Cl)cc3)S2)cc1 (stereo not given)
active: growth inhibition [1] 95% | growth inhibition [4] 99%
inactive: inhibition [2] -1% | inhibition [3] -6% | outcome [5] | outcome [6] | outcome [7] | outcome [8]

Clc1ccc(Cl)c2[nH]c(CNCCCNc3nc4ccccc4[nH]3)cc12
inactive: growth inhibition [1] 39% | inhibition [3] -6% | outcome [5] | outcome [6] | outcome [7] | outcome [8]
active: inhibition [2] 88% | growth inhibition [4] 100%

CC[C@H](C)CNC(=O)c1ccnc(-c2ccc(CNCCCc3ccccc3)cc2)c1
active: growth inhibition [1] 84% | growth inhibition [4] 101%
inactive: inhibition [2] 17% | inhibition [3] -4% | outcome [5] | outcome [6] | outcome [7] | outcome [8]

CN1CCN(Cc2cccc(-c3ccc4c(Nc5ccc(Oc6cccnc6)cc5)ccnc4c3)c2)CC1
inactive: inhibition [2] 15% | inhibition [3] 0% | outcome [5] | outcome [6] | outcome [7] | outcome [8]
active: growth inhibition [1] 100% | growth inhibition [4] 100%

CN(C)CCNC(=O)c1csc(Nc2ccc(Cl)c(Cl)c2)n1
active: growth inhibition [1] 100% | growth inhibition [4] 100%
inactive: inhibition [2] 4% | inhibition [3] -3% | outcome [5] | outcome [6] | outcome [7] | outcome [8]

Clc1cc(Cl)cc(Nc2ccnc(Nc3cc(Cl)cc(Cl)c3)n2)c1
active: growth inhibition [1] 73% | growth inhibition [4] 99%
inactive: inhibition [2] 11% | inhibition [3] -1% | outcome [5] | outcome [6] | outcome [7] | outcome [8]

CN(C)CCNCc1ccc(-c2ccc(-c3nc4ccccc4[nH]3)s2)cc1
inactive: inhibition [2] -2% | inhibition [3] 1% | outcome [5] | outcome [6] | outcome [7] | outcome [8]
active: growth inhibition [1] 100% | growth inhibition [4] 101%

Cc1ccc(C2=NNC3(S2)C(=O)Nc2ccc(C)cc23)cc1 (stereo not given)
inactive: inhibition [2] 35% | inhibition [3] 6% | outcome [5] | outcome [6] | outcome [7] | outcome [8]
active: growth inhibition [1] 89% | growth inhibition [4] 95%

Cc1cc(-c2ccc(S(=O)(=O)Nc3cc4c(cc3OC(C)C)CCN(C)CC4)cc2)ccc1Cl
inactive: growth inhibition [1] 19% | inhibition [2] 33% | inhibition [3] -1% | outcome [5] | outcome [6] | outcome [7] | outcome [8]
active: growth inhibition [4] 90%
